GLP-1R agonist = agonists of human GLP-1 receptor | P43220 | HEK293 GLP-1R CRE-luciferase, luminescence, 4-6 h; cells express a hypersensitive GLP-1R form | Potency, µM (top dose mostly 45.6 µM), most hits filed as activators | actives 0.007% (n = 380,000) | AID 624172
GLP1R cytotox = cytotoxic in the GLP-1 receptor inverse agonist counter-screen. HEK293 cAMP-luciferase reporter cells, luminescence, 24 h. Potency, µM (top dose mostly 38.3 µM), hits mostly inhibitors. AID 624418. actives 0.13% (n = 410,000);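 further: loss of luciferase light is scored as toxicity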
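Here, cytotoxicity is scored as loss of luminescence. The MLSMR collection was tested on cells seeded in medium containing 10% Nu serum, with a 24 hr compound exposure preceded by 12 hours of culture.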
ClpP mod = qHTS Assay for Activators of ClpP. ATP-dependent Clp protease proteolytic subunit (Bacillus subtilis (strain 168)), P80244. purified B. subtilis ClpP, FRET peptide cleavage, 20 min. Potency, µM (titrated, usually from 57.5 µM). actives 1.9% (n = 340,000). AID 651965, 2013; active means well fitted falling curve with a large enough effect; inconclusive means small, poorly fitted or top-dose-only effect; inactive means no such curve, though single readings can be large or run the other way; further: the source files actives as falling curves though it sought activators and does not explain the sign; nearly all actives have a fitted effect of over 65% in size
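ClpP 10 microg/mL final, pH 8 Tris/KCl buffer with BSA, glycerol, Tween-20; compound pinned in; FRET-FV substrate; RT 20 min; Ex320/Em430; ΔFRET vs ADEP 5.8 microM, DMSO, no enzyme.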
LDHA block = inhibitors of human lactate dehydrogenase A. P00338. purified LDHA, NADH/diaphorase-resazurin fluorescence; active compounds read low. activity change, % (values are at about 110 or 230 µM). actives 0.15% (n = 480,000); in the data active means activity change below about -30%; inconclusive means mostly about -25% to -30%
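Human LDH5 at 2 nM final in Tris HCl pH 7.4 with 0.06 mM NADH and 0.2 mM pyruvate, reacted 5 minutes at room temperature. Remaining NADH coupled via diaphorase/resazurin; resorufin fluorescence read at 0 and 20 minutes, normalized to enzyme-free and DMSO wells.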
GLP1R inv ag = GLP-1 receptor (human) inverse agonism; actives 1.6% (n = 410,000); AID 624417; P43220; Potency, µM (highest dose often 38.3 µM), most hits filed as inhibitors; HEK293 GLP-1R CRE-luciferase, luminescence, 24 h; GLP-1R form is constitutively active; further: nearly all actives have a fitted effect of over 55% in size
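Assay principle: reduced luminescence from a cAMP-responsive reporter in HEK293 cells co-expressing a constitutively active GLP-1R. Conditions: 24 hr compound incubation, 37 deg C, 5% CO2.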
p53 reactivator = re-activators of mutant p53 | actives 0.063% (n = 320,000) | Potency, µM (doses to about 92.2 µM), most hits filed as activators | AID 504706 | H1299 p53-A138V BP100-luciferase reporter, luminescence, 24 h; further: nearly all actives have a fitted effect of over 45% in size
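p53-null H1299 cells stably carrying temperature-sensitive p53-A138V and a BP100-luciferase reporter were pinned with compounds (4-point, 1:5 series) and held 24 hrs at 37 deg C. Luminescence was read 10 min after detection reagent.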
Of the large screens only hits and unclear results are named; the others gave an inactive call; ! = repeats disagree. Most compounds without a hit are left out; they make up all but 2.9% or so of the library. Unless noted, the call rests on the fitted dose curve; in most records, active means well fitted curve in the direction sought with a large enough effect; inconclusive means small, poorly fitted or top-dose-only effect, or another doubt; inactive means no such curve, though single readings can be large; an effect the other way counts as inactive or inconclusive.

COc1cccc(C(C2=C(O)CC(C)(C)CC2=O)C2C(=O)CC(C)(C)CC2=O)c1 (centres undefined)	none
O=C(O)c1cccc(S(=O)(=O)N2CCN(S(=O)(=O)c3ccc4ccccc4c3)CC2)c1	none
O=C(NCC(c1ccco1)N1CCN(c2ccccc2)CC1)OCc1ccccc1 (centres undefined)	GLP1R inv ag inconclusive
Cc1cccc(C)c1OCC(=O)Nc1c(C(=O)c2ccccc2)oc2ccccc12	none (no result: p53 reactivator)
COc1ccc2ccccc2c1-c1sc(Nc2ccccc2)n[n+]1-c1ccc(F)cc1	GLP1R cytotox 5µM, GLP1R inv ag inconclusive (no result: p53 reactivator)
O=C(NCC12CC3CC(CC(C3)C1)C2)c1cc2n(n1)C(C(F)(F)F)CC(c1ccco1)N2 (centres undefined)	GLP1R inv ag 3.5µM
O=C(NCC(c1ccco1)N1CCN(c2ccc(F)cc2)CC1)c1cccs1 (centres undefined)	GLP1R inv ag inconclusive (no result: ClpP mod)
Cc1ccc2occ(/C=C/C(=O)c3ccccc3O)c(=O)c2c1	ClpP mod 16µM
Cc1ccccc1-n1c(CSC(=N)N)nc2ccccc2c1=O	ClpP mod 11.2µM
COc1ccc(/C=C/c2nc3cc(-c4ccccc4)ccc3o2)cc1O	ClpP mod 12.6µM
Cc1cc(C)nc(-n2nc(C)cc2NC(=O)c2cccc(S(=O)(=O)N(C)C)c2)n1	none
COc1ccc(Cl)cc1NC(=O)NCC1CCN(Cc2cc(C)ccc2C)CC1	GLP1R cytotox inconclusive, GLP1R inv ag inconclusive
Cc1c(C(=O)N2CCCC2)oc2c1-c1nn(CC(=O)NCc3cccc(F)c3)cc1CC2	none (no result: GLP-1R agonist, p53 reactivator)
CCN(CC)c1nn2c(=O)c(C(=O)NCCc3ccc(C)cc3)cnc2s1	ClpP mod 16µM (no result: GLP-1R agonist, p53 reactivator)
O=C(Cn1ccc2ccccc21)Nc1ccc2c(c1)OCO2	LDHA block -35.8! (no result: ClpP mod)
Cc1ccc2[nH]c(=O)c(C(c3nnnn3CC3CCCO3)N3CCOCC3)cc2c1 (centres undefined)	ClpP mod 22µM
Cc1cccc(OCCn2c(-c3ccco3)nc3ccccc32)c1	ClpP mod 25.1µM, GLP1R inv ag inconclusive
COc1cc(OC)c(NC2c3ccccc3C(=O)N2c2cc(C)ccn2)cc1Cl (centres undefined)	none
COc1cc2c(cc1OC)CN(C(=O)CCC(=O)c1ccc(F)cc1)CC2	GLP1R inv ag inconclusive
CCOC(=O)c1c[nH]n(-c2ccccc2)c1=O	none (no result: ClpP mod)
O=C(CNC(=O)c1ccccc1F)OCc1cc(=O)n2nc(C3CCCCC3)sc2n1	none (no result: GLP-1R agonist, p53 reactivator)
CN(C)c1ccc(-c2ccnc3c2CC(C)(C(=O)Nc2ccc(Cl)c(C(F)(F)F)c2)O3)cc1 (centres undefined)	GLP1R inv ag inconclusive (no result: p53 reactivator)
O=C1CCNc2ccc(-c3ccccc3)cc21	none
Cc1ccc(C=Nc2ccccc2C(N)=O)cc1	ClpP mod 32µM, p53 reactivator inconclusive
CCOC(=O)c1[nH]c(C)c(C(=O)NCc2ccc(F)cc2)c1C	none (no result: GLP-1R agonist, p53 reactivator)
CCOC(=O)c1nn(-c2ccccc2)c(-c2ccccc2)c1C(=O)c1ccccc1	GLP1R inv ag 2.82µM
CCCn1c(=O)[nH]c(=O)c2c1nc(-c1ccc3ccccc3c1)n2CCN1CCOCC1	none (no result: GLP-1R agonist, GLP1R cytotox, ClpP mod, GLP1R inv ag, p53 reactivator)
COc1ccc(N2CC(NC(=O)/C=C\c3ccc4c(c3)OCO4)CC2=O)cc1 (centres undefined)	ClpP mod 28µM, GLP1R inv ag inconclusive (no result: GLP-1R agonist, p53 reactivator)
COc1ccc2nc(NC(=O)C3CCN(S(=O)(=O)c4cnc[nH]4)CC3)sc2c1	none
O=C(CCNS(=O)(=O)c1ccc(Br)cc1)NCCc1ccc(Cl)cc1	GLP1R inv ag 10µM (no result: ClpP mod)
COc1ccc(CCNC(=O)c2cc(C3CC3)nc3c2cnn3C(C)C)cc1OC	none
Cc1ccc(NC(=S)NC(NC(=O)c2ccccc2)C(Cl)(Cl)Cl)c(C)c1 (centres undefined)	GLP1R cytotox inconclusive, GLP1R inv ag 3.5µM
COC(=O)c1nn(-c2ccccc2)c(Cl)c1/C=N/OCc1ccc(C)cc1	GLP1R inv ag 13µM
CCOC(=O)Cn1c(C)nc2c(C(=O)OCC)sc(C)c2c1=O	ClpP mod 31.6µM
CN1CC=C2C(C#N)=C(N)C(C#N)(C#N)C(CCc3ccccc3)C2C1 (centres undefined)	ClpP mod 28µM
CCOc1ccc2ncc3c(-c4cccc(OC)c4)nn(-c4ccccc4)c3c2c1	ClpP mod 10µM (no result: p53 reactivator)
CCOc1ccccc1N1CCN(Cc2cc(=O)oc3ccc4ccccc4c23)CC1	none (no result: GLP-1R agonist, GLP1R cytotox, ClpP mod, GLP1R inv ag, p53 reactivator)
Cc1ccc(/C=C/C(O)=C2/C(=O)N(C)C3(C)CC2c2ccccc2O3)cc1 (centres undefined)	ClpP mod inconclusive, GLP1R inv ag 2.2µM
CNC(=O)c1nnsc1S(=O)(=O)c1ccc(Cl)cc1	GLP1R cytotox inconclusive, GLP1R inv ag 4.47µM (no result: ClpP mod)
CCCN(CCC)CCNC(=O)CS(=O)Cc1nc(-c2ccc(OC)c(OC)c2)oc1C (centres undefined)	ClpP mod 32µM (no result: GLP-1R agonist, p53 reactivator)
CCOc1ccc(NC(=S)N(CCc2c(C)[nH]c3ccccc23)Cc2cccnc2)cc1	GLP1R inv ag 10µM
O=C(c1cc([N+](=O)[O-])ccc1Cl)N1CCc2ccccc21	ClpP mod inconclusive, GLP1R inv ag inconclusive (no result: p53 reactivator)
Cc1cc(SCC(=O)c2ccc(O)c(O)c2)n2nc(C)c(-c3ccccc3)c2n1	GLP1R cytotox inconclusive, GLP1R inv ag 11µM
Cc1ccc(NC(=O)CSc2nc(=O)n(CCCN(C)C)c3c2CCC3)cc1F	none (no result: GLP-1R agonist, p53 reactivator)
COCCOC(=O)c1cc(C(=O)c2cc(F)ccc2O)coc1=N	ClpP mod 15.8µM
CCOc1ccc2nc(Cl)c(/C=C/C(=O)c3ccco3)cc2c1	none
O=C(CSc1nc(-c2ccccc2)c(-c2ccccc2)[nH]1)Nc1ccc2c(c1)OCO2	GLP1R cytotox inconclusive, ClpP mod 25.1µM
CC(C)Oc1ccc(CNC(=O)c2ccc(NC(=O)N3CC(C)Sc4ccccc43)cc2)cc1 (centres undefined)	GLP1R inv ag inconclusive (no result: GLP-1R agonist, p53 reactivator)
Cc1cc2oc(=O)cc(COC(=O)c3cccs3)c2cc1C(C)C	none (no result: GLP-1R agonist, GLP1R cytotox, ClpP mod, GLP1R inv ag, p53 reactivator)
CC(=O)c1ccc(S(=O)(=O)Nc2ccc(-c3ccc(N4CCCCCC4)nn3)cc2)cc1	none (no result: GLP-1R agonist, p53 reactivator)
Cc1ccc(OCC(=O)Nc2ccc(O)c(C(=O)O)c2)cc1C	ClpP mod 22µM
CCCCOc1ccc(C2=NC(c3ccncc3)=Nc3ccc(Br)cc3N2)cc1	none (no result: GLP-1R agonist, p53 reactivator)
Cc1cccc(C)c1NC(=O)C(C)c1ccc(-c2ccccc2)c(F)c1 (centres undefined)	GLP1R inv ag 10µM (no result: p53 reactivator)
O=C(c1ccc(F)cc1)C(CCCCCC(CN1CCOCC1)C(=O)c1ccc(F)cc1)CN1CCOCC1 (centres undefined)	GLP1R inv ag 10µM
Cc1ccc(NC(=O)c2ccc(-n3cncn3)c([N+](=O)[O-])c2)cc1	none
Cc1cccc(C)c1Nc1nnc(SCC(=O)c2ccc3c(c2)NC(=O)CO3)s1	ClpP mod 35.5µM
COc1cc(C=O)c(OC)cc1Br	none (no result: GLP-1R agonist, GLP1R cytotox, ClpP mod, GLP1R inv ag, p53 reactivator)
